Measured values taken from the supplement of paper PMC6555819.

What was measured:
Experiment in all cases: PBM binding z-score (relative to random genomic background probes); higher = stronger binding; sequences stand for … in GC…GCGATTGACAGCGTAGAATGAAGG
[1] = tested on: PPARg:RXRa DBDmut IVT, anti-RXR (DBD mutation: RXRa K156A/R161A, NR concentration 270 nM, RXRa partner concentration 90 nM)
In short: (§1)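 Ligand-free nuclear receptor dimers were applied to custom Agilent 4×180K protein-binding microarrays whose double-stranded probes carried direct-repeat seeds, single-nucleotide variants, half-site ablations and random human genomic background sequences in 34-nt variable regions. Incubation lasted 1 h. Binding z-scores were computed against the random background probes from regression-normalized fluorescence.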

[2] = tested on: PPARg:RXRa IVT, anti-PPARg (NR concentration 270 nM, RXRa partner concentration 90 nM)
In short: as §1

[3] = tested on: PPARg DBDmut:RXRa IVT, anti-PPARg (DBD mutation: PPARg1 K132A/R137A, NR concentration 270 nM, RXRa partner concentration 90 nM)
In short: as §1

[4] = tested on: PPARg DBDmut IVT, anti-PPARg (DBD mutation: PPARg1 K132A/R137A, NR concentration 270 nM)
In short: as §1

[5] = tested on: PPARg homodimer (NR concentration 180 nM)
In short: as §1

[6] = tested on: PXR:RXRa (NR concentration 270 nM, RXRa partner concentration 90 nM)
In short: as §1

[7] = tested on: PXR homodimer (NR concentration 270 nM)
In short: as §1

[8] = tested on: RARa:RXR (NR concentration 270 nM, RXRa partner concentration 90 nM)
In short: as §1

[9] = tested on: RARa homodimer (NR concentration 270 nM)
In short: as §1

[10] = tested on: RARb:RXRa (NR concentration 270 nM, RXRa partner concentration 90 nM)
In short: as §1

[11] = tested on: RARb homodimer (NR concentration 270 nM)
In short: as §1

[12] = tested on: RARg:RXRa (NR concentration 270 nM, RXRa partner concentration 90 nM)
In short: as §1

[13] = tested on: RARg homodimer (NR concentration 270 nM)
In short: as §1

[14] = tested on: RXRa DBDmut IVT, anti-RXR (DBD mutation: RXRa K156A/R161A, NR concentration 90 nM)
In short: as §1

[15] = tested on: RXRa homodimer (NR concentration 180 nM)
In short: as §1

[16] = tested on: THRa:RXRa (NR concentration 90 nM, RXRa partner concentration 90 nM)
In short: as §1

[17] = tested on: THRa homodimer (NR concentration 90 nM)
In short: as §1

[18] = tested on: VDR homodimer (NR concentration 270 nM)
In short: as §1

| Sequence | PBM binding z-score [1] | PBM binding z-score [2] | PBM binding z-score [3] | PBM binding z-score [4] | PBM binding z-score [5] | PBM binding z-score [6] | PBM binding z-score [7] | PBM binding z-score [8] | PBM binding z-score [9] | PBM binding z-score [10] | PBM binding z-score [11] | PBM binding z-score [12] | PBM binding z-score [13] | PBM binding z-score [14] | PBM binding z-score [15] | PBM binding z-score [16] | PBM binding z-score [17] | PBM binding z-score [18] |
| --- | --- | --- | --- | --- | --- | --- | --- | --- | --- | --- | --- | --- | --- | --- | --- | --- | --- | --- |
| ATATGTAGCTTAGCTGGGGTCATTCAGACTAGGC | 0.33 | 0.991 | 0.947 | 0.695 | 1.04 | 5.29 | 1.48 | 4.92 | 0.298 | 2.4 | 3.13 | 3.19 | 2.02 | 1.54 | 5.09 | 3.92 | 2.85 | 3.19 |
| CCTACTGGGCCACGAAAGGTCATTGCTTCAGTGA | 5.37 | 5.7 | 1.88 | 1.06 | 3.27 | 5.56 | 2.05 | 5.35 | 1.56 | 3.94 | 4.75 | 4.81 | 4.35 | 0.871 | 4.81 | 3.73 | 0.827 | 2.61 |
| TGAATGAGATTATAAGATCAGGGAACGTTGCAAA | -1.28 | -0.236 | 0.555 | 0.576 | -1.31 | -0.518 | -0.193 | -0.548 | 0.0948 | -1.13 | -1.01 | -0.048 | 0.172 | -1.08 | -0.35 | -0.424 | -1.28 | -0.262 |
| CAAACAAGGTCAAGAGGTCAAAGTCCGCTTCCCG | 5.59 | 6.52 | 1.74 | 1.24 | 8.18 |  | 5.91 |  | 4.23 |  | 6.24 |  | 8.91 | 3.92 |  |  | 3.28 | 5.74 |
| ACTCGGAGGACAAAGGTCATAGCTACGCCAGTGA | 1.2 | 4.45 | 0.463 | 0.599 | 3.32 | 5.22 | 0.775 | 5.76 | 1.36 | 4.83 | 4.7 | 6.88 | 5.24 | 1.91 | 6.51 | 4.13 | 1.2 | 2.55 |
| TCTCGGTGGACACGAAGGTCAGAGCTTTCCAGAG | 1 | 0.976 | -1.18 | -1.31 | 0.842 | 1.38 | -0.107 | 1.55 | -0.711 | 2.57 | 3.04 | 2.19 | 1.97 | 0.131 | 1.55 | 1.39 | -0.0519 | -0.0711 |
| CGTCCAAGGTCAATGCTAGGTCAGTGAAAGCATT | 3.41 | 3.83 | 0.477 | 0.749 | 6.35 | 5.01 | 1.68 | 6.41 | 1.72 | 5.23 | 4.88 | 7.68 | 6.83 | 3.85 | 5.28 | 4.31 | 2.74 | 3.1 |
| CAAACAAGGTCAAGGTCAAAGTCGGTTTGTGCCA | 5.99 | 6.6 | 3.37 | 1.15 | 4.82 |  | 3 | 6.86 | 2.95 |  | 5.74 |  | 7.76 | 4.13 |  | 4.6 | 4.5 | 5.71 |
| TGTCAAAGTTCATAGGTAACGTAAGTATCCACAC | 0.217 | 4.39 | 1.15 | 2.16 | 1.89 | 5.05 | 3.32 | 4.15 | 0.391 | 4.9 | 3.62 | 5.31 | 5.2 | 4.28 | 5.16 | 2.58 | -0.00989 | 4.46 |
| CCGAGTAGGTCATGGGGCATTCAGGCAACGGTGA | 5.78 | 6.73 | 0.331 | -0.486 | 2.5 | 2.15 | -0.103 | 3.58 | 0.815 | 3.78 | 3.25 | 4.34 | 4.44 | 0.881 | 3.87 | 2.45 | 0.499 | 0.642 |
| TCTAGTTGGTCAGAGGTCACACACTCGAAATGCG | 2.47 | 4.96 | 1.28 | 0.861 | 4.45 | 5.4 | 1.74 | 5.99 | 1.84 | 4.49 | 4.5 | 6.07 | 5.24 | 1.92 | 6.47 | 3.99 | 2.52 | 3.35 |
| TCAGCTAGGTCAACGATGGTCAGCTAATCTGCTA | 4.15 | 4.22 | -0.361 | -0.524 | 1.38 | 1.42 | -0.591 | 1.96 | -0.477 | 4.05 | 3.49 | 3.89 | 4.83 | 1.11 | 2.49 | 2.88 | 0.578 | -0.3 |
| ATATGTAGGCTATCGGGTCATTCAGTTTGCGCAT | 5.77 | 5.5 | 1.43 | 1.46 | 1.08 | 2.87 | 6.85 | 2.54 | 0.357 | 1.72 | 2.23 | 2.01 | 1.52 | 1.1 | 2.08 | 2.91 | 1.79 | 3.16 |
| GCGACTGGGGCAGCAGCAGGTTACCATAACTTAA | 3.5 | 2.23 | -1.15 | -0.983 | -0.687 | -0.502 | -0.939 | -0.19 | -0.8 | 0.608 | 0.746 | 0.167 | 0.234 | -0.331 | -0.00155 | 0.651 | -0.162 | -0.595 |
| TTACCAAGGTAAAGGTCGTTGATCCCTCTGTAGA | 0.8 | 3.8 | 1.13 | 0.564 | 1.72 | 2.59 | 0.148 | 2.98 | -0.24 | 2.14 | 2.13 | 1.95 | 1.08 | 0.533 | 2.7 | 2.48 | 0.667 | 1.55 |
| TCTGCTAGGTCAGTTGGTCACCTAACGAGCTGCC | 2.8 | 3.77 | 1.37 | 0.817 | 0.461 | 0.216 | -0.932 | 0.734 | -1.21 | 3.44 | 2.87 | 2.97 | 3.79 | 0.479 | 1.15 | 1.88 | 0.86 | -0.466 |
